The source of these data is PubChem BioAssay AID588778 (Southern Research Institute, 2011).

A short description of this assay: Vibrio cholerae motility inhibitors, OD read-out (AID 588778). The settings on record: stronger effect = higher value.
Where [1] appears, read: measured here: bacterial viability at 10 ug/mL.

Among all 10,000 compounds or so, fewer than 10 were called active. No rule for the calls is given here. Not all results are given here.

In general, inhibition refers to the change of the read-out against control, counted positive when it falls. For the compound `c1ccc2nc3c(nc2c1)CCc1nonc1-3`, the inhibition (concentration not given here) is 0.045% (inactive) and the inhibition under setting [1] is -1.06%.

`CCOC(=O)c1ccc(CNC(=O)CCC(=O)O)cc1`: the inhibition (concentration not given here) was 2.35% (inactive) and the inhibition under setting [1] was -10.3%.

For the compound `O=C(CCC(=O)Nc1ccccc1Cl)NNC(=O)Nc1ccc(F)cc1F`, the inhibition (concentration not given here) was -13.9% (inactive) and the inhibition under setting [1] is -8.28%.

Turning to `O=C(c1c(F)cccc1F)N1CCN(C(c2ccccc2)c2ccccc2)CC1`, the inhibition (concentration not given here) was 11.9% (inactive) and the inhibition under setting [1] is -2.62%.

Turning to `O=C(NC(=S)NNC(=O)c1cnccn1)c1ccc(F)cc1`, the inhibition by setting is: (concentration not given here) 17.5% (inactive); under setting [1], 4.07%.

For `CCSc1nnc(NC(=O)c2ccc(Br)s2)s1`, the inhibition was -21.3% (inactive) (concentration not given here) and -10.2% under setting [1].

Consider `O=C(O)CCc1ccc(-c2cccs2)n1-c1cc(Cl)ccc1Cl`, for which the inhibition by setting is: (concentration not given here) 5.81% (inactive); under setting [1], -0.02%.

On to `CCc1ccccc1OCCCCn1c2ccccc2c2ccccc21`, for which the inhibition (concentration not given here) was -30.3% (inactive) and the inhibition under setting [1] was -15.4%.

For `COCCSc1ccccc1C(=O)NCc1ccc(S(N)(=O)=O)cc1`, the inhibition reads like this: (concentration not given here) 4.8% (inactive); under setting [1], 5.23%.

With `CCCC(=O)N1CCN(c2ccc(NC(=O)COc3ccc(C)c(C)c3)cc2Cl)CC1`, the inhibition is 10.7% (inactive) (concentration not given here) and 4.97% under setting [1].

In the case of `O=C(Nc1nnc(C(F)(F)F)s1)C(Sc1ccccc1)c1ccccc1` (stereo not given), the inhibition reads like this: (concentration not given here) -9.96% (inactive); under setting [1], -4.95%.

As to `O=C(Cc1ccccc1Cl)c1ccc(O)c(O)c1O`, the inhibition by setting is: (concentration not given here) 12.7% (inactive); under setting [1], 2.63%.

In the case of `COc1cc(OC)c(NC(=O)c2csc3ccccc23)cc1Cl`, the inhibition reads like this: (concentration not given here) 4.43% (inactive); under setting [1], 1.11%.

Turning to `COC(C(=O)Nc1cc([N+](=O)[O-])ccc1C)c1ccccc1` (stereo not given), the inhibition by setting is: (concentration not given here) 3.61% (inactive); under setting [1], -3.16%.

On to `O=C(OCc1ccccc1F)c1ccc([N+](=O)[O-])cc1Cl`, for which the inhibition was 45.5% (inactive) (concentration not given here) and 18.5% under setting [1].

For `Cn1ncc(C#N)c1NC(=O)C1CC(c2c(F)cccc2Cl)=NO1` (stereo not given), the inhibition reads like this: (concentration not given here) 15.8% (inactive); under setting [1], 10.8%.

On to `Cn1nc([N+](=O)[O-])nc1Sc1nnc(-c2cccnc2)o1`, for which the inhibition is, setting by setting: (concentration not given here) 44.4% (inactive); under setting [1], 15.6%.

`COc1cc2c(NCc3ccccc3)cc(O)c(CC(=O)Nc3ccc(Cl)cc3)c2cc1OC`: the inhibition reads like this: (concentration not given here) 8.57% (inactive); under setting [1], 1.46%.

Consider `Cc1ccc(-c2c(C(=O)NNC(=S)NCC3CCCO3)csc2C)cc1` (stereo not given), for which the inhibition by setting is: (concentration not given here) 17.3% (inactive); under setting [1], -2.95%.

As to `Cc1ccccc1NC(=S)NC1CCCC1`, the inhibition was -3.76% (inactive) (concentration not given here) and -1.53% under setting [1].

On to `O=C(CSc1nc2ccccc2s1)NNC(=S)Nc1ccc(F)c(Cl)c1`, for which the inhibition (concentration not given here) is 47.6% (inactive) and the inhibition under setting [1] was determined as 18.2%.

As for `Cc1ccc2c(c1)C(=O)C(=O)N2`, the inhibition is 26.8% (inactive) (concentration not given here) and 12.9% under setting [1].

For `Cc1nc(Oc2ccc3c(c2)OCO3)c2cc(-c3ccccc3)sc2n1`, the inhibition (concentration not given here) is 6.33% (inactive) and the inhibition under setting [1] is 0.3%.

In the case of `Cc1ccc2cccc(OCc3nnc(-c4ccccc4)o3)c2n1`, the inhibition (concentration not given here) was 14.5% (inactive) and the inhibition under setting [1] was -1.8%.

As for `COC(=O)c1ccc2ccn(CC(N)=O)c2c1`, the inhibition (concentration not given here) is 8.78% (inactive) and the inhibition under setting [1] worked out at 7.37%.

On to `COc1cccc(/C=C/C2=NN(c3ccc(Cl)c(Cl)c3)C(c3cccc(OC)c3OC)C2)c1OC` (stereo not given), for which the inhibition was 26.7% (inactive) (concentration not given here) and 13.6% under setting [1].

On to `Cc1ccccc1NC(=O)NC1CCS(=O)(=O)C1` (stereo not given), for which the inhibition (concentration not given here) is -0.46% (inactive) and the inhibition under setting [1] was -4.02%.

Take `C=CCOc1cccc(CNc2ccc3[nH]c(=O)[nH]c3c2)c1`: the inhibition by setting is: (concentration not given here) 33.7% (inactive); under setting [1], 18.3%.

Consider `Cc1ccc2nc(-c3cccnc3)cc(C(=O)Nc3ccc4c(C)cc(=O)oc4c3)c2c1`, for which the inhibition was -7.04% (inactive) (concentration not given here) and 9.26% under setting [1].

Turning to `O=C(O)Cc1ccc(NC(=O)c2cccnc2C(=O)O)cc1`, the inhibition (concentration not given here) is -4.82% (inactive) and the inhibition under setting [1] is -2.46%.

As to `Cc1ccc(NC(=O)c2ccccc2NC(=O)Cc2ccc(Cl)cc2)cc1C`, the inhibition by setting is: (concentration not given here) 11.1% (inactive); under setting [1], 19.3%.

With `O=C1C(c2ccccn2)=C(O)c2ccccc21`, the inhibition reads like this: (concentration not given here) 14.8% (inactive); under setting [1], 4.31%.

As to `O=C(NCCSCc1ccco1)Nc1ccccc1`, the inhibition was 22.3% (inactive) (concentration not given here) and 0.29% under setting [1].

For the compound `O=C(CSCc1ccc([N+](=O)[O-])cc1)N1CCN(c2cccc(Cl)c2)CC1`, the inhibition (concentration not given here) was -5.85% (inactive) and the inhibition under setting [1] was -3.47%.

Consider `Cc1cc2[nH]c(=S)n(Cc3ccccc3Cl)c2cc1C`, for which the inhibition (concentration not given here) is -26.6% (inactive) and the inhibition under setting [1] was -12.9%.

With `O=C(NC(=O)C(Cl)(Cl)Cl)NC1CCCC1`, the inhibition was -16.4% (inactive) (concentration not given here) and 3.96% under setting [1].

With `O=C(NC(=S)Nc1ccccc1C(=O)NC1CCCCC1)c1ccco1`, the inhibition (concentration not given here) was 3.43% (inactive) and the inhibition under setting [1] came to 7.92%.

As to `CCn1ccc(C(=O)Nc2ccc(C(F)(F)F)cc2Cl)n1`, the inhibition by setting is: (concentration not given here) -7.69% (inactive); under setting [1], -1.52%.

As for `Cc1cc(N2C(=O)CC(Cc3ccc(Cl)cc3)C2=O)no1` (stereo not given), the inhibition runs as follows: (concentration not given here) 1.86% (inactive); under setting [1], -6.9%.

In the case of `O=C(CC(NC(=S)Nc1ccccc1)c1ccccc1)c1ccccc1` (stereo not given), the inhibition (concentration not given here) was 15.4% (inactive) and the inhibition under setting [1] is 5.66%.

For `CC(C)C(C(=O)O)c1ccc([N+](=O)[O-])cc1` (stereo not given), the inhibition (concentration not given here) was 6.16% (inactive) and the inhibition under setting [1] was -2.35%.

In the case of `COc1ccc([N+](=O)[O-])cc1CSc1ccccn1`, the inhibition (concentration not given here) was -1.69% (inactive) and the inhibition under setting [1] is -0.75%.

Consider `CC(C)CNC(=S)NNC(=O)CC(C)O` (stereo not given), for which the inhibition was 52.6% (inactive) (concentration not given here) and 22.3% under setting [1].

Take `CSCCC(C(=O)O)n1c(-c2ccc3ccccc3n2)n[nH]c1=S` (stereo not given): the inhibition was -9.7% (inactive) (concentration not given here) and -4.1% under setting [1].

`Cc1ccc(C(C)C)c(OCCSc2nc3ccccc3n2CC(O)CO)c1` (stereo not given): the inhibition is, setting by setting: (concentration not given here) 6.25% (inactive); under setting [1], -5.04%.
